The first experiment concerns the target DNTTIP1. In words: pooled miR-30 sensor sort-seq; sequence = guide strand. The note with it: shRNA.
The sequence TACTTGTTGAAGACAGTCTGGA registered a sensor-assay potency score (higher = more potent) of 0.302.
For TTGGTTTCCATACCATGCCGGC, the sensor-assay potency score (higher = more potent) is -0.684.
As for TTGATGTAGATTCTTCCTCTGG, the sensor-assay potency score (higher = more potent) is -0.475.
TATACTTTCTCATCTTCTCCAC: the sensor-assay potency score (higher = more potent) worked out at 0.0054.
TGAAACTTGTTGTCATCTGTGA registered a sensor-assay potency score (higher = more potent) of 0.435.
The sequence TAGAACCACATGCTAGTCTGGG yielded a sensor-assay potency score (higher = more potent) of -0.495.
Take TTTCAATTCCTCTAGCTTCAGA: the sensor-assay potency score (higher = more potent) was -0.665.
Still for that read-out and setting: next, TTTATCATTATGTTCCAAGGGT: 0.164; TTCCTCTAGCTTCAGATCCAGG: -1.66.
Same read-out and setting: next, TTTGGTTTCCATACCATGCCGG: -0.318; TGAGTCACTACAAACTCGCTCA: -0.249.

In another experiment the target is DOCK11. The description is as above. The note with it: shRNA.
With TTTTGTATGCATAACTTCCAGA, the sensor-assay potency score (higher = more potent) is -0.169.
In turn, TTCTTGAACTAAACTGTCGGTG gave a sensor-assay potency score (higher = more potent) of -0.436.
TTGCTTTATGCAACCAGCCTTG: the sensor-assay potency score (higher = more potent) was -0.849.
TTCAATATTGCTATCATCGTAG registered a sensor-assay potency score (higher = more potent) of 0.383.
Sequence TTTCTTGAACTAAACTGTCGGT displayed a sensor-assay potency score (higher = more potent) of 0.142.
Sequence TTGATCTTCTTTAATTAGCCGC registered a sensor-assay potency score (higher = more potent) of -0.638.
TTGAACTAAACTGTCGGTGTTG gave a sensor-assay potency score (higher = more potent) of -0.114.
The sequence TAAACTGTCGGTGTTGATCTGA displayed a sensor-assay potency score (higher = more potent) of 0.463.
Turning to TGATCTTAGATAACTATCCAAG, the sensor-assay potency score (higher = more potent) is -1.04.
The sequence TTCTCTTCCAACAAGTATGTGG displayed a sensor-assay potency score (higher = more potent) of -0.568.
Still for that read-out and setting: to TTTAGCTGTCCTGTGCACCTTC belongs 0.773.
Regarding TTCACTATAATGGACATCCATC, the sensor-assay potency score (higher = more potent) is -1.02.

A further experiment concerns the target DOCK1. The description is as above. The note with it: shRNA.
TTAGACTTTTTTCGTAACGTGT registered a sensor-assay potency score (higher = more potent) of -0.535.
In turn, TTCGTAACGTGTAACCTCGGTA had a sensor-assay potency score (higher = more potent) of -0.19.
Turning to TCATCGTACACAGACACCGTGA, the sensor-assay potency score (higher = more potent) is -0.406.
In the case of TTGTACTGTTCGTCTCCTCTGC, the sensor-assay potency score (higher = more potent) is 0.121.
For the sequence TTACAATCTGCTCTGACACTGG, the sensor-assay potency score (higher = more potent) was 0.172.
In turn, TTTCGTAACGTGTAACCTCGGT yielded a sensor-assay potency score (higher = more potent) of 0.0583.
Take TATTATATCTGTTACATCCATC: the sensor-assay potency score (higher = more potent) is -0.566.
For the sequence TTTCGTTCTCATACTGCTCGGC, the sensor-assay potency score (higher = more potent) is 0.184.
Sequence TAACACTTTGTACTGTTCGTCT came in with a sensor-assay potency score (higher = more potent) of -0.198.
TTCTTTGTTCTCGTCGTGCATG came in with a sensor-assay potency score (higher = more potent) of -1.13.
Regarding TATCATTTCGAACATCACCAGG, the sensor-assay potency score (higher = more potent) is -1.26.
Sequence TTGGAGACACACCTCAACCAAC came in with a sensor-assay potency score (higher = more potent) of -1.22.
Regarding TATCTTGTGTTGACCAAGGTTG, the sensor-assay potency score (higher = more potent) is -0.193.
For AACACTTTTGTCAACTTCGTGT, the sensor-assay potency score (higher = more potent) worked out at 0.131.
Same read-out and setting: next, TTCGACTTCATGATCCAGCTTG: 0.58.
TAACAGTCTCAAACCAGCGTGG returned a sensor-assay potency score (higher = more potent) of -0.364.

The record behind these values is the OligoGym collection.
Also: reference of the scale not given here.
